# Measured values published in PubChem BioAssay (EPA / NIEHS).
# Records with an inconclusive call do not appear. Activity calls are given as the source filed them. How the source made its calls: active means hit-call score of the fitted dose curve at least 0.9, where 1 is the maximum; inconclusive means response in the unintended direction; inactive means score below 0.9.
# Read-out: xenobiotic metabolism (CYP1A1), CYP1A1 (gene 1543)
# Experiment: CLD_CYP1A1_48hr: CellzDirect (CLD) Gene Expression Assay for xenobiotic metabolism (CYP1A1) at 48 hours (AID 2283705)
# Protocol: CLD_48hr is a cell-based, multiplexed-readout assay that uses hepatocyte, a human liver primary cell, with measurements taken at 48 hours after chemical dosing in a 96-well plate.CLD_CYP1A1_48hr is one of 16 assay component(s) measured or calculated from the CLD_48hr assay. It is designed to make measurements of mRNA induction, a form of inducible reporter, as detected with chemiluminescence signals by Quantitative Nuclease Protection Assay (qNPA) technology.Data from the assay component CLD_CYP1A1_48hr was analyzed at the endpoint, CLD_CYP1A1_48hr, in the positive analysis fitting direction relative to DMSO as the negative control and baseline of activity. Using a type of inducible reporter, gain-of-signal activity can be used to understand changes in the reporter gene as they relate to the gene CYP1A1. Furthermore, this assay endpoint can be referred to as a primary readout. To generalize the intended target to other relatable targets, this assay endpoint is annotated to the cyp intended target family, where subfamily is xenobiotic metabolism.
# Human hepatocyte cultures were treated daily for two consecutive days with fresh dosing solutions containing appropriate concentrations of the 320 ToxCast chemicals (chemical identities were blinded to CellzDirect and other ToxCast collaborators), vehicle control (0.2% DMSO), and positive control inducers as summarized in Table 1. Due to the large number of treatment groups and chemicals examined, the ToxCast chemicals were divided into two groups (spanning two independent cultures of hepatocytes from separate donor preparations (Hu778: ToxCast plates 1 and 2; Hu776: ToxCast plates 3 and 4). Each preparation of human hepatocyte cultures was treated with respective vehicle control, medium only control, set of six positive controls/reference chemicals for the five hepatic receptor pathways, and a subset of eight of the ToxCast chemicals (indoxacarb, pyrithiobac-sodium, norflurazon, cyhalofop-butyl, methomyl, thiram, acetochlor, and propiconazole). These replicate data, coupled with internal replicates designed within the blinded ToxCast chemical library, provided additional data to evaluate interindividual differences between hepatocyte preparations and their potential impact on chemical profiles.Cell morphology and integrity were evaluated using phase-contrast microscopy as an indicator of hepatocyte cell health (Tyson & Green, 1987). Cultures for each treatment group (i.e., media, vehicle [0.2% DMSO], positive control inducers [multiple concentrations], and the ToxCast chemicals [multiple concentrations]) were observed and cell morphology was assessed relative to vehicle control cultures at each harvest time point (0, 6, 24, or 48 h). […] Images were evaluated at the conclusion of the study to assess changes in cell integrity and account for the effects of chemical exposure on uncharacteristic changes in concentration-dependent gene expression profiles. The results from these determinations of apparent cytotoxicity were annotated (yes/no) alongside the corresponding qNPA data for reference.At the conclusion of each treatment period, hepatocyte cultures (96-well) were washed with 1 volume of HBSS, lysed by addition of 25 ul ArrayPlate lysis buffer (HTG, Tucson, AZ), and 70 ul/well of Denaturation Oil, denatured by incubation at 95C for 10 min, and frozen at approximately -70C until analysis by nuclease protection assay (qNPA) (Roberts et al., 2007). For qNPA analysis, cell lysates were thawed at 50C for approximately 30 min, qNPA probes were added, and samples were incubated at 95C for 10 min to begin the detection process by denaturing the target RNA, dissociating the duplexes and secondary structure hybridization. At the conclusion of the hybridization period, S1 nuclease reagent was added to each sample to digest all nonprotected nucleotides at 50C for 60-90 min. […]
Compound,AC50,outcome
CCOc1nc(NC)nc(NC(=O)NS(=O)(=O)c2ccccc2C(=O)OC)n1,20 µM (active),–
CCN(CC)C(=O)SCc1ccc(Cl)cc1,–,inactive
O=C(Nc1ccccc1)Nc1cnns1,20 µM (active),–
COC(=O)c1ccccc1S(=O)(=O)NC(=O)N(C)c1nc(C)nc(OC)n1,–,inactive
N#CN,–,inactive
CCC(C)(C)C(=O)OC1=C(c2ccc(Cl)cc2Cl)C(=O)OC12CCCCC2,–,inactive
O=[N+]([O-])c1c(Cl)c(Cl)c(Cl)c(Cl)c1Cl,3.97 µM (active),–
CC1(C)C(C=C(Cl)Cl)C1C(=O)OC(C#N)c1ccc(F)c(Oc2ccccc2)c1 (stereo not given),–,inactive
CCCN(CCOc1c(Cl)cc(Cl)cc1Cl)C(=O)n1ccnc1,0.458 µM (active),–
CNC(=O)Oc1ccccc1OC(C)C,–,inactive
Oc1cc(Cl)ccc1Oc1ccc(Cl)cc1Cl,–,inactive
COP(=O)(OC)OC=C(Cl)Cl,–,inactive
COc1nn(CSP(=S)(OC)OC)c(=O)s1,11.2 µM (active),–
CC1(c2ccc(Oc3ccccc3)cc2)OC(=O)N(Nc2ccccc2)C1=O (stereo not given),3.38 µM (active),–
CC[C@H](C)[C@H]1O[C@]2(C=C[C@@H]1C)C[C@@H]1C[C@@H](C/C=C(\C)[C@@H](O[C@H]3C[C@H](OC)[C@@H](O[C@H]4C[C@H](OC)[C@@H](O)[C@H](C)O4)[C@H](C)O3)[C@@H](C)/C=C/C=C3\CO[C@@H]4[C@H](O)C(C)=C[C@@H](C(=O)O1)[C@]34O)O2 (tested in a mixture with another compound),–,inactive
O=C(O)COc1ccc(Cl)cc1Cl,–,inactive
CCOCN(C(=O)CCl)c1c(C)cccc1CC,1.85 µM (active),–
O=S(=O)(O)C(F)(F)C(F)(F)C(F)(F)C(F)(F)C(F)(F)C(F)(F)C(F)(F)C(F)(F)F,–,inactive
COP(=S)(OC)Oc1ccc([N+](=O)[O-])cc1,12.2 µM (active),–
CCS(=O)(=O)c1cccnc1S(=O)(=O)NC(=O)Nc1nc(OC)cc(OC)n1,2.37 µM (active),–

Compound,AC50,outcome
CN1CSC(=S)N(C)C1,–,inactive
O=[N+]([O-])/N=C1\NCCN1Cc1ccc(Cl)nc1,–,inactive
CC(C)N(C(=O)COc1nnc(C(F)(F)F)s1)c1ccc(F)cc1,14.2 µM (active),–
CNC(=O)/C=C(\C)OP(=O)(OC)OC,–,inactive
COC(=O)c1ccccc1CS(=O)(=O)NC(=O)Nc1nc(OC)cc(OC)n1,–,inactive
CCc1ccc(C(=O)NN(C(=O)c2cc(C)cc(C)c2)C(C)(C)C)cc1,–,inactive
CCOC1Oc2ccc(OS(C)(=O)=O)cc2C1(C)C (stereo not given),–,inactive
O=C(O)C(F)(F)C(F)(F)C(F)(F)C(F)(F)C(F)(F)C(F)(F)C(F)(F)F,0.0776 µM (active),–
[2H]C1([2H])[n+]2ccccc2-c2cccc[n+]2C1([2H])[2H],20 µM (active),–
CCCN(CCC)c1c([N+](=O)[O-])cc(C(F)(F)F)cc1[N+](=O)[O-],15.3 µM (active),–
C[C@H]1[C@H](c2ccc(Cl)cc2)SC(=O)N1C(=O)NC1CCCCC1,34 µM (active),–
CC(C)(C)C(O)C(Oc1ccc(Cl)cc1)n1cncn1 (stereo not given),5.32 µM (active),–
CCC(C)Nc1c([N+](=O)[O-])cc(C(C)(C)C)cc1[N+](=O)[O-] (stereo not given),3.77 µM (active),–
O=C(O)CCCOc1ccc(Cl)cc1Cl,–,inactive
CC(C)OC(=O)Nc1cccc(Cl)c1,5.09 µM (active),–
C#CCN1C(=O)COc2cc(F)c(N3C(=O)C4=C(CCCC4)C3=O)cc21,–,inactive
CC(C)(C)C(O)/C(=C\c1ccc(Cl)cc1Cl)n1cncn1 (stereo not given),20 µM (active),–
CNC(=O)Oc1cccc(N=CN(C)C)c1,–,inactive
CCC(C)(NC(=O)c1cc(Cl)c(C)c(Cl)c1)C(=O)CCl (stereo not given),3.97 µM (active),–
N#Cc1c(Cl)c(Cl)c(Cl)c(C#N)c1Cl,–,inactive
